# HT1080-NT tox – kills 2HG-producing HT-1080-NT fibrosarcoma cells; Potency, µM (highest dose often 46.1 µM), for inactives: at the highest dose activity, negative = less viability, actives largely listed as cytotoxic; 1.6% of 360,000 active; AID 686970; HT-1080-NT fibrosarcoma viability, CellTiter-Glo ATP luminescence, 48 h;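 further: NT is the 2HG producing partner of a matched IDH1 knockdown line; potency means the concentration at half of the fitted maximal effect; 0% = DMSO-treated cells and -100% = media-only wells without cells; nearly all actives have a fitted effect of over 55% in size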
#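 Luminescent CellTiter-Glo readout after 48 hours of compound exposure at 37 degrees C defined viability of HT-1080-NT cells. Activity was normalized to DMSO wells and cell-free media wells; concentration-response curves were fitted and assigned curve classes.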
# DT40 TDP1 no CPT – qHTS for Inhibitors of human tyrosyl-DNA phosphodiesterase 1 (TDP1): qHTS in cells in absence of CPT; DT40 Tdp1-/- hTDP1 cells, no CPT, ATP luminescence, 48 h; Potency, µM (highest dose often 46.2 µM), for inactives: at the highest dose activity change, negative = growth inhibition, usual class: inhibitors; 15% of 420,000 active; AID 686978, 2013; further: potency means the concentration at half of the fitted maximal effect; nearly all actives have a fitted effect of over 55% in size
#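 Camptothecin absent (DMSO only). Human TDP1-complemented DT40 knockout cells, 400 cells/well, 37 °C for minimum 48 hr; ATP measured via CellTiter-Glo, 30 min dark incubation, luminescence.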
# IL1B secr inh – inhibitors of inflammasome signaling (IL-1 beta secretion) | THP-1 LPS/ATP IL-1B secretion, AlphaLISA, 16 h; stronger effect = lower value | activity change, % at 57.5 µM | 4.7% of 360,000 active | AID 743279; in the data active means activity change below about -50%; inconclusive means mostly about -30% to -49%
#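 Secreted IL-1B measured by AlphaLISA bead assay after 16 h compound exposure of THP-1 cells; compounds (final up to 57.5 uM) added 1 h before LPS (250 ng/mL) and ATP (1.25 mM) stimulation; lower signal means less secretion.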
# DT40 TDP1 CPT – DT40-hTDP1 cell growth loss with CPT; 12% of 420,000 active; chicken DT40 Tdp1-/-;hTDP1 cells + 20 nM CPT, ATP luminescence, 48 h; Potency, µM (top dose mostly 46.2 µM), for the others: top-dose activity change, negative = growth inhibition, actives largely listed as inhibitors; AID 686979; further: potency means the concentration at half of the fitted maximal effect; nearly all actives have a fitted effect of over 55% in size
#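 Cell growth measured by CellTiter-Glo luminescence after a minimum 48 h, 37 C compound exposure with 20 nM CPT in Tdp1-knockout DT40 cells stably expressing hTDP1, seeded 400/well; qHTS titration format.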
# HT1080 IDH1KD tx – HT-1080 IDH1 knockdown cell toxicity (counter line); Potency, µM (highest dose often 46.1 µM), inactives show top-dose activity, negative = toxicity, hits mostly cytotoxic; HT-1080 IDH1 knockdown viability, ATP luminescence, 48 h; AID 686971; 2% of 360,000 active;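 further: potency means the concentration at half of the fitted maximal effect; 0% = DMSO wells and -100% = cell-free medium wells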
#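 Luminescent ATP read-out (CellTiter-Glo, 10 min at room temperature) after 48 h compound exposure at 37 °C gave viability of IDH1-knockdown HT-1080 cells. Activity was normalised to DMSO and cell-free wells, then fitted as concentration-response curves.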
# ELG1 repair inh – ELG1-dependent DNA repair inhibition. Potency, µM (series often up to 46.1 µM), for the others: at the highest dose activity change, negative = inhibition, usual class: inhibitors. HEK293T ELG1-luciferase reporter, luminescence, 16 h; DNA damage induced by 5-fluorouridine. AID 504467. 2.3% of 330,000 active; further: potency means the concentration at half of the fitted maximal effect; nearly all actives have a fitted effect of over 55% in size
#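 5-Fluorouridine DNA damage + compound/DMSO, 2,000 cells/well, 16 h, 37 °C/5% CO2. ONE-Glo, 30 min RT, luminescence. Readout = decrease in reporter signal.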
# * marks the source's active call; other numbers are inactive results; ? = inconclusive; · = not tested or not shown; [ ] = another dose, or the depositor's remark. In the library only some 19% were active in any assay of this set; here they are far more common. Unless noted, the call rests on the fitted dose curve; in most records, active means well fitted curve in the direction sought with a large enough effect; inconclusive means small, poorly fitted or top-dose-only effect, or another doubt; inactive means no such curve, though single readings can be large; an effect the other way counts as inactive or inconclusive. Unless noted, on the % scale 0 is the no-effect control and ±100 the full control effect.
SMILES,HT1080-NT tox,DT40 TDP1 no CPT,IL1B secr inh,DT40 TDP1 CPT,HT1080 IDH1KD tx,ELG1 repair inh
COc1ccc(OC)c(S(=O)(=O)Nc2ccc(C(N)=O)cc2)c1,9.8%,-13.0%,2.2,-28.8%,10.4%,-0.1%
CC(=O)c1cccc(NC(=O)C2Cc3c(-c4ccc(Cl)cc4)ccnc3O2)c1 (configuration not stated),?,10.3µM*,-8.2,?,?,·
O=C(NCc1ccc(/C=N\NC(=O)C(=O)Nc2ccccc2Br)o1)C(=O)Nc1ccccc1,7.2%,?,32.1,-4.8%,11.2%,13.6%
Cc1cc(C(=O)N2CCC2(C)C(=O)Nc2cc(C(C)(C)C)nn2C)nn1C (configuration not stated),15.9%,-1.4%,-6.2,-0.1%,29.6%,·
N/N=C/C(=N\Nc1ccc(Cl)cc1)C(=O)c1ccncc1,?,-23.3%,-50.8*,8.2%,?,15.2%
CCN(CCNC(=O)c1ccc(CSc2nc3ccncc3[nH]2)cc1)c1ccccc1,0.3%,-9.5%,35.9,-1.4%,4.9%,?
NC(=O)CCn1c2ccccc2c2ccccc21,-2.6%,-2.1%,0.6,4.1%,-4.7%,-13.7%
CC(=O)c1c(C)[nH]c(C(=O)Nc2cccc(C#N)c2)c1C,-6.3%,16.4µM*,-3.7,-20.5%,-3.5%,15.7%
Cc1cc(/C=C(/C#N)c2nc3ccccc3[nH]2)c(C)n1-c1cc(C(=O)O)cc(C(=O)O)c1,-1.4%,-5.5%,18.2,27.4%,-4.1%,-6.8%
CCN1CCN(CCOc2ccc(Cl)cc2)CC1,-0.4%,-11.0%,11.5,-3.8%,-1.8%,-0.9%
CC(C)[N+]1(C)C2CCC1CC(OC(=O)C(CO)c1ccccc1)C2 (configuration not stated),·,-11.2%,·,1.1%,·,·
CN(C(=O)COC(=O)c1ccccc1Cc1ccccc1)C1CCS(=O)(=O)C1 (configuration not stated),2.8%,21.2%,10.3,-17.7%,1.6%,-0.5%
O=C(CSc1nccn1Cc1ccc(F)cc1)Nc1ccc2c(c1)OCO2,·,-12.5%,·,?,·,·
Cc1cccc(OCC(=O)Nc2cccc(C(=O)OCc3cc(=O)n4nc(C(C)C)sc4n3)c2)c1,·,11.6µM*,·,?,·,·
COc1ccc(/C=N/n2c(SC)nnc2-c2ccccc2)c(OC)c1OC,-16.4%,2.06µM*,-8.7,3.26µM*,?,8.2µM*
O=C(CN1CCN(c2ccc(O)cc2)CC1)Nc1cc([N+](=O)[O-])ccc1Cl,4.1%,20.6µM*,-6.0,20.6µM*,10.5%,-20.8%
C#CCSC1=C(C#N)C(c2cccs2)C(C(=O)OCC)=C(C)N1 (configuration not stated),9.4%,?,-0.6,?,-10.8%,-27.0%
Cc1ccccc1-c1cncnc1N(C)Cc1ccco1,·,-11.9%,·,5.3%,·,·
Cc1ccc[n+](CC(=O)Nc2cc(C(F)(F)F)ccc2Cl)c1,-13.4%,-5.5%,-11.4,-5.3%,2.5%[9.24 µM],4.0%
COc1ccc(S(=O)(=O)N(C)C[C@H]2Oc3ccc(NC(=O)C4CC4)cc3C(=O)N([C@H](C)CO)C[C@@H]2C)cc1,12.7%,?,-2.9,?,14.5%,?
O=C(CSc1nc2c([nH]c3ccccc32)c(=O)n1-c1ccc(F)cc1)NCC1CCCO1 (configuration not stated),·,-25.9%,·,-13.1%,·,·
Cc1ccc(NC(=O)C2CCCN(C(=O)c3ccc(Cl)cc3)C2)cc1S(=O)(=O)N1CCOCC1 (configuration not stated),-8.6%,16.4µM*,-19.2,20.6µM*,-2.2%,?
Cc1onc(-c2ccccc2)c1C(=O)NC(=S)NNC(=O)c1ccccc1O,8.2µM*,3.26µM*,100.0,3.66µM*,5.17µM*,2.6%
CC(=O)Nc1ccc(OC(=O)c2ccccc2O)cc1,·,?,·,0.581µM*,·,·
CCOC(=O)c1ccc(N2CCN(c3ccc(F)cc3)CC2)c(NC(=O)Nc2ccc(CC)cc2)c1,·,-5.2%,·,-8.0%,·,·
SMILES,HT1080-NT tox,DT40 TDP1 no CPT,IL1B secr inh,DT40 TDP1 CPT,HT1080 IDH1KD tx,ELG1 repair inh
COc1ccc(OC)c(S(=O)(=O)Nc2ccc(C(C)=O)cc2)c1,-1.2%,17.8µM*,14.0,11.2µM*,?,11.7%
CCc1ccc(NC(=O)C2CCN(S(=O)(=O)c3c(C)noc3/C=C/N(C)C)CC2)cc1,0.0%,9.2µM*,-26.7,?,0.7%,-0.9%
CSc1ccc(/C=C(/NC(=O)c2ccc(C)cc2)C(=O)Nc2cccc(C)c2)cc1,0.8%,7.31µM*,36.9,7.31µM*,0.2%,15.6%
CCN(CC)C(=O)N1c2ccccc2CC(N(CC)CC)c2ccccc21 (configuration not stated),-19.8%,5.8µM*,-20.3,7.31µM*,-26.4%,-3.1%
CCc1cccc(CC)c1NC(=O)CN1CC(C)SC1=NC1CCCCC1 (configuration not stated),4.9%,13µM*,-0.3,20.6µM*,4.9%,0.0%
Cc1ccc(NC(=S)NC(=O)/C=C/c2ccco2)c(O)c1,3.6%,?,-8.6,-11.3%,-15.7%,-1.7%
O=C(COc1nsnc1N1CCOCC1)Nc1ccc(Cl)cc1,0.1%,14.6µM*,27.2,?,9.9%,3.8%

# High-throughput results (PubChem BioAssay)
